The campaign covered roughly 140,000 compounds. About 2,100 (1.5%) were called active. For the sample, actives were picked, then their nearest neighbours and some compounds at random. Unmarked numbers belong to inactive results.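 Rule for the calls: active = viability at or under a set limit, the compound median less 4 SD (cut at about 6% in these data); inactive = the rest.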
Assay: primary screen for suppressors of beta-catenin knockout HCT116 cell growth, colon tumor, human (AID 818);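 note: 0% = Hyamine 1622 control at 20 µM and 100% = untreated cell control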
Conditions: CellTiter-Glo, 60 h, at 10 µM, hits give low values

SMILES	viability
Cc1ccc(NC(=O)COC(=O)CCc2nc3ccccc3n2-c2ccccc2)c(C)c1	79.9%
NC(=O)c1ccccc1N=Cc1ccc2ccccc2c1	35.3%
NNc1nc2c(Cl)cccc2s1	83.6%
Cc1cc(C(C)(C)C)cc(C)c1N	100%
COc1cc2c(cc1OC)C(C(C)C)=NC(C)(C)C2	95.1%
O=C(CCC(=O)c1cccs1)NCc1ccccc1	88.8%
CSCCC(NC(=O)COc1ccccc1)C(=O)Nc1ccc(C)cc1 (stereo not given)	99.2%
CCCCCC(=O)NC(=S)NNC(=O)c1ccc([N+](=O)[O-])cc1	42.3%
COc1ccc(C(=O)OCC(=O)NC(=O)CCSc2ccccc2)cc1	97.4%
O=C(NCCCO)/C(=C\C=C\c1ccccc1)NC(=O)c1ccccc1Cl	94%
Cc1cc(Nc2ccccc2)n(C(=O)c2ccc(N)cc2)n1	85.7%
Nc1ccc(Nc2ccccc2)cc1	5.41% (active)
CC(=O)c1sc(NC(=O)c2cccc3ccccc23)nc1C	87.1%
COc1cc(NS(=O)(=O)c2ccccc2)ccc1-n1nc(C)cc1C	101%
Cc1c(/C=N/N2C(=O)C3C4C=CC(C4)C3C2=O)c2ccccc2n1C (stereo not given)	90.7%
CCOC(=O)c1cc2c(=O)n3ccccc3nc2n(CC(C)C)c1=NC(=O)c1c(-c2c(F)cccc2Cl)noc1C	66.4%
Cc1cc2c(c(=O)n1Cc1ccco1)C(c1ccccc1)C(C#N)=C(N)O2 (stereo not given)	105%
O=C(CSc1nc2ccccc2[nH]1)N/N=C/C=C\c1ccccc1[N+](=O)[O-]	57.4%
CCN(CC)c1ccc(/C=N/Nc2nc(C)cc(C)n2)c(O)c1	5.53% (active)
CCC(C)(C)C1CCC(=NNC(=O)c2ccc(Br)o2)CC1 (stereo not given)	94.6%
CNC(=O)/C(C#N)=C/c1c(F)cccc1Cl	74.3%
O=C(CC(O)(C(F)(F)F)C(F)(F)F)Nc1ccc(Cl)c(Cl)c1	2.26% (active)
O=C1OC(c2ccc(Cl)cc2)=N/C1=C\c1cccnc1	95.6%

SMILES	viability
COc1ccccc1N1CCN(Cc2nnnn2CCc2ccccc2)CC1	82.5%
O=C(CSC(=S)N1CCOCC1)c1ccccc1	98.3%
CCOC(=O)/C(=C\c1ccc([N+](=O)[O-])cc1)C(=O)c1cc(C(C)=O)c(Nc2ccccc2)s1	1.71% (active)
COc1ccccc1NC(=O)CCCc1c[nH]c2ccccc12	101%
N#CCSc1nc2ccccc2c(=O)n1-c1ccccc1	101%
CC(NC(=O)C(=O)NN=C1CCC(C(C)(C)C)CC1)c1ccccc1 (stereo not given)	98.5%
O=C1/C(=C\c2cccnc2)CN(Cc2ccccc2)C/C1=C\c1cccnc1	5.51% (active)
COc1cc(OC)cc(C(=O)N[C@H](C(=O)OCC(=O)NC(C)c2ccccc2)C(C)C)c1 (stereo not given in full)	83.7%
CC(=O)N1CCN(c2cccc(C)c2C)CC1	99.9%
CCc1ccc(-c2nn(-c3ccccc3)cc2CSC(=N)N)cc1	1.57% (active)
CC(CC(=O)Nc1cc(C(F)(F)F)ccc1Cl)c1ccccc1 (stereo not given)	61.2%
CC[C@H]1CN2CCc3cc(OC)c(OC)cc3[C@@H]2C[C@@H]1C[C@H]1NCCc2cc(OC)c(OC)cc21	4.12% (active)
CCN(CC)CCOc1ccc2c(c1)C(=NNC(=O)c1ccccn1)c1cc(OCCN(CC)CC)ccc1-2	0.37% (active)
CCCc1nc(SCC(=O)Nc2ccc(S(=O)(=O)N(C)C)cc2)c2ccccc2n1	72.2%
COc1ccc(CC(=O)Nc2ccc(-c3nnc(-c4ccc(C)cc4)o3)cc2)cc1	5.04% (active)
Cn1ncc2c(NNC(=O)Cc3cccc4ccccc34)ncnc21	86.8%
CCOC(=O)c1ccccc1N1C(=O)C2Sc3[nH]c(=O)sc3C(/C=C/c3ccccc3)C2C1=O (stereo not given)	91.4%
CCOC(=O)c1cnc(-n2nc(C)cc2C)nc1NNc1cc(C)nc(-c2ccccc2)n1	3.41% (active)
c1ccc2cc3c(NCCN4CCOCC4)ccnc3cc2c1	2.37% (active)
Cc1noc(COc2ccccc2OCC(O)CNC(C)(C)C)n1 (stereo not given)	98.6%
CCNS(=O)(=O)c1ccc(NC(=O)c2cncc(Br)c2)cc1	97.6%
CN1CCN(CC(=O)Nc2sc3c(c2C#N)CCC(C(C)(C)C)C3)CC1 (stereo not given)	3.32% (active)
CN(Cc1ccccc1)Cc1ccccc1F	83%

SMILES	viability
CCOC(=O)C1=C(C)N=c2s/c(=C\C(=O)OC)c(=O)n2C1c1ccc(OC)cc1 (stereo not given)	98.8%
O=C(/C=C/NCc1ccc(F)cc1)c1ccccc1	87.5%
Cc1cccc(NC(=O)NC(=S)NC(=O)c2ccccc2)c1	102%
COc1ccc(CCN(C(=O)COc2ccccc2)c2nc(-c3ccccc3)cs2)cc1OC	77.2%
CCC1(C(=O)c2ccccc2)C(c2cccc([N+](=O)[O-])c2)C1(C(=O)OC)C(=O)OC (stereo not given)	82.6%
CC1CCCC(NC(=O)COC(=O)[C@@H]2CC(O)CN2S(=O)(=O)c2ccc3c(c2)OCCO3)C1C (stereo not given in full)	96.2%
COC(=O)c1sc2ncccc2c1OCc1ccc(Cl)cc1Cl	67.4%
O=C(CCCN1C(=O)/C(=C/c2ccco2)SC1=S)Nc1ccccc1	25.7%
COc1ccc(Oc2c(Cl)cnn(-c3ccccc3)c2=O)cc1	5.5% (active)
CN(c1ccccc1)S(=O)(=O)c1ccc(Cl)c(C(=O)NCCc2c[nH]c3ccccc23)c1	78.7%
O=C(COC(=O)c1cc([N+](=O)[O-])ccc1NCc1ccccc1)NC1CCCCC1	45.6%
COc1ccc(C2NC(=S)NC3=C2CCc2ccccc23)cc1OC (stereo not given)	81.8%
COc1ccc(OC)c(-c2c(=O)n(OCc3ccccc3Br)c3ccccc3[n+]2[O-])c1	74.9%
N#C/C(=C(/O)COc1cccc2ccccc12)c1nc2ccccc2[nH]1	79.3%
CC(C)(C)CC(C)(C)NCC(O)COCCOc1ccc(Br)cc1 (stereo not given)	1.6% (active)
Cc1[nH]n(-c2cccc(Cl)c2)c(=O)c1/C=N/n1c(C)nc2ccccc2c1=O	85.9%
CCCn1c(=O)c2c(C(F)(F)F)cc(-c3cccs3)nc2n(CCC)c1=O	90%
CCC(C(=O)OCCN(CC)CC)c1ccccc1 (stereo not given)	106%
CC(C)CC[n+]1ccn(C2=C([O-])c3ccccc3C(=O)/C2=N\S(=O)(=O)c2ccccc2)c1	2.01% (active)
COC(C(=O)Nc1ccc(C(C)=O)cc1)c1ccccc1 (stereo not given)	85.5%
COc1cccc2cc(C(=O)N3CCN(C(=O)c4ccccc4)CC3)c(=O)oc12	100%
C/C(=N\N1CCN(Cc2ccc(C)cc2)CC1)c1ccco1	99.1%
N#C/C(=C/c1ccc(N2CCCCC2)o1)C(=O)NCCc1c[nH]c2ccccc12	90.2%

SMILES	viability
O=C(/C=C/c1cccs1)NCc1cccnc1	91.2%
COC(C(=O)NCc1ccccc1C)c1ccccc1 (stereo not given)	90%
COc1cccc(NC(=O)Cc2ccc(C)cc2)c1	99.6%
CCOC(=O)c1c(C)[nH]c(=S)c(C#N)c1-c1ccccc1	101%
CC(C)n1c(C(O)c2ccccc2)nc2ccccc21 (stereo not given)	110%
Cc1ccc(C(=O)NC(C)c2ccccc2)cc1Br (stereo not given)	83.5%
O=C(NC1CCN(Cc2ccccc2)CC1)c1c(F)cccc1F	93.9%
Cc1ccc(C(=O)NC(=S)NCCN2CCOCC2)cc1	101%
Cc1nc(NCCN)c(C#N)c2c1COC(C)(C)C2	94.1%
Cc1cc(NC(=O)CCC(=O)N(c2ccccc2)C(C(=O)NC2CCCC2)c2ccncc2)no1 (stereo not given)	80%
CCNc1nc(NC(C)C)nc(N2CC(=O)N(CC(=O)OCC)C2=N)n1	94.3%
CCc1ccc(NC2Nc3cc(C)nn3S2)cc1 (stereo not given)	95.4%
O=C(Nc1cn(-c2ccccc2)nc1-c1ccccc1)c1ccccc1	82%
O=C(NC(=S)Nc1ccc2oc(=O)ccc2c1)c1ccc(-c2cccc(Cl)c2Cl)o1	101%
NC(N)=N/N=C/c1ccc(OCc2ccc(Cl)cc2Cl)cc1	1.64% (active)
Cc1ccc(Cl)cc1N1CCN(C(=O)c2cccc3c(=O)c(C)c(-c4ccccc4)oc23)CC1	1.34% (active)
CCN(CC)CCNCc1ccc(OCc2ccc(Cl)nc2)c(OC)c1	96.9%
CN1CCN(CCCNC(=O)c2cc3c(=O)oc4ccccc4c3s2)CC1	92%
CSCC[C@H](NC(=O)OC(C)(C)C)C(=O)N/N=C/c1cc2ccc(C)cc2nc1Cl	1.02% (active)
COC(=O)CN1C(C)=Nc2ccc(Br)cc2C1c1ccccc1 (stereo not given)	0.76% (active)
CCOc1cc(N2CCOCC2)c(OCC)cc1NC(=O)COc1cccc2cccnc12	4.29% (active)

Source: PubChem BioAssay AID818 (SRMLSC, 2007)
